± gives the standard deviation of the averaged measurements. In all, about 33,000 sequences were measured (“E-score (rank enrichment, -0.5 to 0.5)”: median about -0.0043, highest 2% from about 0.24 on). The entries come from a sample that favours the highest values as a whole.

The subject of this experiment is 2Sp-muMax20 (muMax20 with two 2,6-bis(methyl)pyridine Cys staples). Briefly: PBM 8-mer E-score (E-score (rank enrichment, -0.5 to 0.5)); higher = stronger preferential binding. How it is done:
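Protein binding microarray (universal PBM chip covering all 10-mers in fixed probe flanks) with chemically synthesized human Max(13-93) bHLH-LZ analogs (not full-length Max) bearing noncanonical residues (hArg, Tha, Aib, Nle at 65) and aromatic Cys staples. Read-out per 8-mer (and its reverse complement): E-score (rank-based enrichment, -0.5 to 0.5) and Z-score of median probe intensity.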
ACGTGATC: the “PBM 8-mer E-score” value was determined as 0.17 ± 0.081. The same measure for CTAATCAG: -0.0147 ± 0.026; for TAAGATAA: 0.0454 ± 0.027; for ATTCGAGA: 0.239 ± 0.052. Take CCCTCCCC: the “PBM 8-mer E-score” value was 0.142 ± 0.11. The same measure for CCAAGAGC: -0.0397 ± 0.036; for AGCGTGTA: 0.1194 ± 0.0008.

Take ACATAATC: the “PBM 8-mer E-score” value was 0.109 ± 0.04. With AATTACCC the figure was 0.237 ± 0.0059. Take AAACTATA: the “PBM 8-mer E-score” value was 0.115 ± 0.0056. The same measure for ATATAAAG: 0.21 ± 0.017. Consider GACCCTTA, for which the “PBM 8-mer E-score” value came to -0.0689 ± 0.0029.

GACGACTA: the “PBM 8-mer E-score” value was 0.138 ± 0.051. With GGTCGGGA the figure was -0.25 ± 0.0058; with CATTCGCA, 0.0276 ± 0.0019; with AGCTGTGG, -0.0756 ± 0.04. With GCACAACC the figure was -0.26 ± 0.11; with GACTTCAA, 0.0921 ± 0.077; with CAGGCATA, 0.0998 ± 0.023. Take ATCACTTC: the “PBM 8-mer E-score” value worked out at 0.0342 ± 0.00049. CCATGGGG: the “PBM 8-mer E-score” value was determined as -0.0568 ± 0.073. In the case of TATCAACA, the “PBM 8-mer E-score” value was determined as 0.139 ± 0.05. For the sequence CTTTCAAA, the “PBM 8-mer E-score” value stood at 0.236 ± 0.026. AAACAGAC: the “PBM 8-mer E-score” value was 0.143 ± 0.097.

For the sequence GTGATGTA, the “PBM 8-mer E-score” value stood at 0.268 ± 0.018. As for ACGCGCGG, the “PBM 8-mer E-score” value turned out to be 0.156 ± 0.098. Consider CGGATCAA, for which the “PBM 8-mer E-score” value was determined as -0.188 ± 0.075. The same measure for ATATGATA: 0.2602 ± 0.0017; for GCGCGCTA: 0.235 ± 0.021; for ATATTAGG: 0.297 ± 0.029. The same measure for ATATTCAA: 0.157 ± 0.012. The same measure for CGCTCCGC: -0.154 ± 0.17; for CCTTGCCA: -0.0434 ± 0.087. On to ATGCAGTA, for which the “PBM 8-mer E-score” value was 0.0482 ± 0.088. With CACGCGCC, the “PBM 8-mer E-score” value came to 0.262 ± 0.027.

Consider AAACTGGC, for which the “PBM 8-mer E-score” value was found to be -0.0533 ± 0.0029. As for CTGTGAAA, the “PBM 8-mer E-score” value amounted to -0.00932 ± 0.11. As for GCTTATTA, the “PBM 8-mer E-score” value came out at 0.172 ± 0.037. Regarding CAGTACTA, the “PBM 8-mer E-score” value was found to be 0.128 ± 0.056. Consider ACATGCAA, for which the “PBM 8-mer E-score” value is 0.0816 ± 0.11.

For CTGTCTAC, the “PBM 8-mer E-score” value was -0.085 ± 0.0076. Turning to CTAGTATA, the “PBM 8-mer E-score” value was 0.219 ± 0.023. With GCGGCGTA the figure was 0.0259 ± 0.057; with CATTATAA, 0.246 ± 0.1.

Regarding ATACTTTA, the “PBM 8-mer E-score” value worked out at 0.255 ± 0.07. As for CGTCGGCA, the “PBM 8-mer E-score” value is -0.197 ± 0.056. The same measure for ATATCATA: 0.255 ± 0.085; for CATAGCAA: 0.199 ± 0.072; for ATTGCAAC: 0.0277 ± 0.07.

For the sequence ATGTGTGC, the “PBM 8-mer E-score” value is -0.0334 ± 0.049.

As to TGCCCAAA, the “PBM 8-mer E-score” value turned out to be -0.0856 ± 0.086. The same measure for AGCCCAAC: 0.0919 ± 0.041; for TATATAAA: 0.275 ± 0.019. The same measure for ATGACTTC: 0.112 ± 0.019; for CTCCCAAA: 0.143 ± 0.084; for ATGCGGTC: -0.0281 ± 0.033.

Regarding ATGATACA, the “PBM 8-mer E-score” value came out at 0.274 ± 0.042.

Turning to CCAGCTTA, the “PBM 8-mer E-score” value came to -0.129 ± 0.07. On to ACTGAGAT, for which the “PBM 8-mer E-score” value is 0.0783 ± 0.12. ATTTAATA: the “PBM 8-mer E-score” value amounted to 0.243 ± 0.0082.

As to GGCCTATA, the “PBM 8-mer E-score” value was -0.243 ± 0.01. The same measure for CGTCCGCA: -0.0773 ± 0.074; for CATGCACC: 0.161 ± 0.0063; for ATGTATCC: -0.111 ± 0.0078. Take ACTTTTGG: the “PBM 8-mer E-score” value was 0.145 ± 0.018. The same measure for AAGAGACA: 0.252 ± 0.042. With ATTATACA the figure was 0.0914 ± 0.033; with TAATATTA, 0.343 ± 0.044. With GTTACCGA the figure was -0.284 ± 0.013.

As for CCGGCAGA, the “PBM 8-mer E-score” value is -0.154 ± 0.1.

ATAAGGTC: the “PBM 8-mer E-score” value came out at 0.238 ± 0.051. With CATTCACG the figure was 0.0213 ± 0.074. Take ATACAGCA: the “PBM 8-mer E-score” value turned out to be 0.2373 ± 0.0021. In the case of GAAATGCA, the “PBM 8-mer E-score” value is 0.135 ± 0.11.

Regarding GGCATGCA, the “PBM 8-mer E-score” value is 0.0431 ± 0.062. For ATACTTGG, the “PBM 8-mer E-score” value is 0.0935 ± 0.004. The same measure for AAGCTTAA: -0.0812 ± 0.033; for ACAAGGGG: 0.0199 ± 0.047; for ATACATAT: 0.258 ± 0.0069. In the case of GTATAATA, the “PBM 8-mer E-score” value turned out to be 0.26 ± 0.018.

For ACTAAATC, the “PBM 8-mer E-score” value turned out to be -0.0199 ± 0.085. The same measure for CAACGCCG: -0.168 ± 0.12; for GCAAGCAC: -0.00775 ± 0.028. For CAATAACG, the “PBM 8-mer E-score” value was 0.0434 ± 0.0082.

For the sequence GTACCATA, the “PBM 8-mer E-score” value came out at -0.00352 ± 0.14. The same measure for ATTGTCTA: 0.269 ± 0.012; for TATATACA: 0.11 ± 0.072. The same measure for ACTCGGGC: -0.209 ± 0.095; for ATGATAGA: 0.079 ± 0.01; for GCAATTGC: 0.242 ± 0.013. With CCGATCGC the figure was 0.00661 ± 0.018; with ACGAGCCT, -0.00942 ± 0.0098. With ATTTTATA, the “PBM 8-mer E-score” value was determined as 0.264 ± 0.03.

In the case of CTTACCAC, the “PBM 8-mer E-score” value came out at 0.0166 ± 0.11. Regarding AGACATAC, the “PBM 8-mer E-score” value was determined as -0.0281 ± 0.088. As for GAATATTA, the “PBM 8-mer E-score” value worked out at 0.22 ± 0.026. The same measure for ACGCCCCC: -0.168 ± 0.036.

Regarding ATTATACG, the “PBM 8-mer E-score” value came to 0.125 ± 0.014. With CCCAGCCG the figure was -0.207 ± 0.031; with CACCGATA, -0.0537 ± 0.018; with ATAATCAA, 0.0608 ± 0.095. With ATAAATAA the figure was 0.171 ± 0.053. Turning to ATGCGCAA, the “PBM 8-mer E-score” value is 0.184 ± 0.017.

In the case of ATTACCCC, the “PBM 8-mer E-score” value was 0.169 ± 0.065. The same measure for CTCAAACA: -0.00491 ± 0.013; for AAAACGGC: 0.295 ± 0.024; for AACAAGTT: 0.0512 ± 0.042. With CCGCACCG the figure was -0.232 ± 0.037; with GGTACAAA, 0.0427 ± 0.053; with AGCGATGC, -0.00497 ± 0.044. As for GTATGTAA, the “PBM 8-mer E-score” value was found to be 0.236 ± 0.055. The same measure for CGAAGGAA: -0.209 ± 0.023. The same measure for AGCATACG: 0.02 ± 0.039; for AGTACACG: 0.0271 ± 0.052; for AACATAAC: 0.278 ± 0.052. Regarding ATCACGTA, the “PBM 8-mer E-score” value worked out at 0.00227 ± 0.14. With GAAATGTA the figure was 0.0185 ± 0.077; with ATATGTAA, 0.0958 ± 0.035. GGAATTTA: the “PBM 8-mer E-score” value turned out to be -0.0803 ± 0.093. The same measure for GCCTCCCA: -0.214 ± 0.05.

The values are drawn from the supplement of paper PMC12636033.
